# According to PubChem BioAssay (Tox21):
# Inconclusive results are not listed. A call without a number means that no potency is given here. Unmarked numbers belong to inactive results. Active and inactive are the calls of the source. Unless noted, the call rests on the fitted dose curve; in most records, active means well fitted curve in the direction sought with a large enough effect in the repeat runs; inconclusive means weak or mixed curves; inactive means no such curve, though single readings can be large; an effect the other way counts as inactive or inconclusive.
# Legend:
# [1] = qHTS assay to identify small molecule antagonists of the thyroid receptor (TR) signaling pathway - cell viability counter screen (AID 743064); further: nearly all actives have a fitted effect of over 50% in size
# Procedure, shortened: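 Same-well viability check: GH3.TRE-Luc cells stimulated with 1 nM T3 alongside test compound for 23.5 h, followed by CellTiter-Fluor fluorescence.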
# [2] = qHTS assay to identify small molecule antagonists of the thyroid receptor (TR) signaling pathway (AID 743065); further: series mostly up to about 70 µM; nearly all actives have a fitted effect of over 55% in size
# Procedure, shortened: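 Antagonism measured as loss of luciferase signal in GH3 cells stably carrying a TRE-luciferase reporter, co-treated with compound and T3 (1 nM final) for 23.5 h at 37 C. Viability was read in the same well by CellTiter-Fluor.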
# [3] = tested on: thyroid hormone receptor (rat, GH3 cells); experiment: qHTS assay to identify small molecule agonists of the thyroid receptor (TR) signaling pathway (AID 743066; calls by dose curve)
# [4] = target: Estrogen receptor (Homo sapiens) (UniProt P03372); experiment: qHTS assay to identify small molecule antagonists of the estrogen receptor alpha (ER-alpha) signaling pathway (AID 743069; active means well fitted curve in the direction sought with a large enough effect in the signal ratio in the repeat runs, not every such curve was filed as active; the % refers to the signal ratio)
# Procedure, shortened: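 ER-alpha-UAS-bla GripTite HEK293 line; 2% charcoal-stripped FBS overnight; plated, 4 hr 37C/5% CO2; cpd in DMSO + 17beta-estradiol, 18 hr 37C; LiveBLAzer B/G FRET substrate 2 hr RT; fluorescence intensity.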
# [5] = qHTS assay to identify small molecule antagonists of the estrogen receptor alpha (ER-alpha) signaling pathway - cell viability counter screen (AID 743074; calls by dose curve;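 further: HEK293 cells carrying ER-alpha-UAS-bla reporter stimulated with 17beta-estradiol; nearly all actives have a fitted effect of over 45% in size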)
# [6] = target: Estrogen receptor (Homo sapiens) (UniProt P03372); experiment: qHTS assay to identify small molecule agonists of the estrogen receptor alpha (ER-alpha) signaling pathway (AID 743075; calls by dose curve;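 further: HEK293 GripTite cells with ER-alpha and UAS-driven beta-lactamase reporter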)
# [7] = target: Estrogen receptor (Homo sapiens) (UniProt P03372); experiment: qHTS assay to identify small molecule agonists of the estrogen receptor alpha (ER-alpha) signaling pathway using the BG1 cell line (AID 743079); further: nearly all actives have a fitted effect of over 20% in size; further: potency means the concentration at half of the fitted maximal effect
# [8] = qHTS assay to identify small molecule antagonists of the estrogen receptor alpha (ER-alpha) signaling pathway using the BG1 cell line (AID 743080; calls by dose curve;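 further: BG1 cells stimulated with 17beta-estradiol alongside compound; series mostly up to about 70 µM; nearly all actives have a fitted effect of over 25% in size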)
# Procedure, shortened: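 Seeding, 24 h rest, compound transfer from DMSO, 17beta-estradiol addition, 21.5 h incubation, CellTiter-Fluor (30 min, 37 C), then ONE-Glo (30 min, room temperature): this sequence was run on BG1-Luc-4E2 reporter cells.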
# [9] = qHTS assay to identify small molecule antagonists of the estrogen receptor alpha (ER-alpha) signaling pathway using the BG1 cell line - cell viability counter screen (AID 743081);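 further: compound given together with 17beta-estradiol as the ER stimulus; series mostly up to about 70 µM; nearly all actives have a fitted effect of over 45% in size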
# Aromatase (Homo sapiens) = Aromatase (Homo sapiens) (UniProt P11511); experiment: qHTS assay to identify aromatase inhibitors (AID 743083); further: series mostly up to about 70 µM; nearly all actives have a fitted effect of over 55% in size
# [10] = qHTS assay to identify aromatase inhibitors - cell viability counter screen (AID 743084);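 further: cells stimulated with testosterone during compound exposure; nearly all actives have a fitted effect of over 55% in size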
# [11] = target: Aryl hydrocarbon receptor (Homo sapiens) (UniProt P35869); experiment: qHTS assay to identify small molecule that activate the aryl hydrocarbon receptor (AhR) signaling pathway (AID 743085);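 further: HG2L7.5c1 human HepG2 liver cells with stably integrated DRE-driven firefly reporter; series mostly up to about 70 µM; nearly all actives have a fitted effect of over 15% in size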
# Procedure, shortened: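 Reporter assay in engineered HepG2 line HG2L7.5c1, whose plasmid carries twenty dioxin responsive elements upstream of firefly luciferase. Treatment lasted 24 h at 37C; ONE-Glo luminescence gauged induction.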
# [12] = qHTS assay to identify small molecule that activate the aryl hydrocarbon receptor (AhR) signaling pathway - cell viability counter screen (AID 743086);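 further: HepG2 liver cells carrying the AhR DRE luciferase reporter; series mostly up to about 70 µM; nearly all actives have a fitted effect of over 45% in size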
# Procedure, shortened: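 Cytotoxicity counter screen: CellTiter-Fluor signal (30 min, 37 C) in 4000 HepG2 cells/well carrying the DRE-luciferase reporter, following 24 h compound exposure at 37 C.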
# [13] = target: Peroxisome proliferator-activated receptor gamma (Homo sapiens) (UniProt P37231); experiment: qHTS assay to identify small molecule agonists of the peroxisome proliferator-activated receptor gamma (PPARg) signaling pathway (AID 743094; active means well fitted activation curve with a large enough effect in the signal ratio in the repeat runs, not every such curve was filed as active; the % refers to the signal ratio)
# Procedure, shortened: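 Beta-lactamase FRET fluorescence was the read-out after a 1 h room-temperature substrate step, following 17 h compound treatment at 37C of HEK293H cells expressing a UAS-driven bla reporter responsive to PPARg.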
# [14] = target: Peroxisome proliferator-activated receptor gamma (Homo sapiens) (UniProt P37231); experiment: qHTS assay to identify small molecule antagonists of the peroxisome proliferator-activated receptor gamma (PPARg) signaling pathway (AID 743191; calls by dose curve; further: series mostly up to about 63 µM; nearly all actives have a fitted effect of over 30% in size)
# Procedure, shortened: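 Beta-lactamase reporter under UAS control in HEK293H PPARg-bla cells; compound treatment 17 h at 37C. Read-out: fluorescence intensity after 1 h room-temperature incubation with LiveBLAzer B/G FRET substrate.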
# [15] = qHTS assay to identify small molecule antagonists of the peroxisome proliferator-activated receptor gamma (PPARg) signaling pathway - cell viability counter screen (AID 743194); further: nearly all actives have a fitted effect of over 55% in size
# Procedure, shortened: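 Viability was measured as CellTiter-Glo luminescence in GeneBLAzer PPARg UAS-bla HEK293H cells. These cells had been exposed 17 h at 37 C to compounds together with rosiglitazone at 50 nM final, with the beta-lactamase readout taken in the same wells.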
# [16] = qHTS assay for small molecule agonists of the antioxidant response element (ARE) signaling pathway (AID 743202; active means well fitted activation curve with a large enough effect in the signal ratio in the repeat runs, not every such curve was filed as active; the % refers to the signal ratio)
# Procedure, shortened: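 Quantitative high-throughput format in HepG2 cells bearing an integrated ARE-beta-lactamase reporter. Compound exposure lasted 16 h at 37 C, and fluorescence was read 2 h after adding LiveBLAzer B/G substrate at room temperature.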
# [17] = qHTS assay for small molecule agonists of the antioxidant response element (ARE) signaling pathway - cell viability counter screen (AID 743203; calls by dose curve; further: nearly all actives have a fitted effect of over 55% in size)
# Procedure, shortened: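 HepG2 cells carrying ARE-driven beta-lactamase; 2,000 cells/well; 5 hrs plating; compound pinned from DMSO; 16 hrs 37C/5% CO2; CellTiter-Glo added; 30 min RT; luminescence.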
# [18] = qHTS assay for small molecule activators of the heat shock response signaling pathway - cell viability counter screen (AID 743209); further: nearly all actives have a fitted effect of over 50% in size
# Procedure, shortened: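 Luminescence from CellTiter-Glo, added after the beta-lactamase FRET read, gave the viability signal. Cells were HSE-bla HeLa treated with DMSO-dissolved compounds for 5 h at 37 C following overnight plating.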
# [19] = qHTS assay for small molecule activators of the heat shock response signaling pathway (AID 743210; active means well fitted activation curve with a large enough effect in the signal ratio in the repeat runs, with a control signal flat, not every such curve was filed as active; the % refers to the signal ratio;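 further: HeLa cells with beta-lactamase reporter driven by heat shock elements; series mostly up to about 63 µM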)
# Procedure, shortened: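 HeLa HSE-bla cells, overnight plating; cpd in DMSO 5 h, 37 C; LiveBLAzer B/G FRET substrate 2.5 h RT; fluorescence intensity read.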
# Aryl hydrocarbon receptor (Homo sapiens), sequence (P35869 whole entry, looked up): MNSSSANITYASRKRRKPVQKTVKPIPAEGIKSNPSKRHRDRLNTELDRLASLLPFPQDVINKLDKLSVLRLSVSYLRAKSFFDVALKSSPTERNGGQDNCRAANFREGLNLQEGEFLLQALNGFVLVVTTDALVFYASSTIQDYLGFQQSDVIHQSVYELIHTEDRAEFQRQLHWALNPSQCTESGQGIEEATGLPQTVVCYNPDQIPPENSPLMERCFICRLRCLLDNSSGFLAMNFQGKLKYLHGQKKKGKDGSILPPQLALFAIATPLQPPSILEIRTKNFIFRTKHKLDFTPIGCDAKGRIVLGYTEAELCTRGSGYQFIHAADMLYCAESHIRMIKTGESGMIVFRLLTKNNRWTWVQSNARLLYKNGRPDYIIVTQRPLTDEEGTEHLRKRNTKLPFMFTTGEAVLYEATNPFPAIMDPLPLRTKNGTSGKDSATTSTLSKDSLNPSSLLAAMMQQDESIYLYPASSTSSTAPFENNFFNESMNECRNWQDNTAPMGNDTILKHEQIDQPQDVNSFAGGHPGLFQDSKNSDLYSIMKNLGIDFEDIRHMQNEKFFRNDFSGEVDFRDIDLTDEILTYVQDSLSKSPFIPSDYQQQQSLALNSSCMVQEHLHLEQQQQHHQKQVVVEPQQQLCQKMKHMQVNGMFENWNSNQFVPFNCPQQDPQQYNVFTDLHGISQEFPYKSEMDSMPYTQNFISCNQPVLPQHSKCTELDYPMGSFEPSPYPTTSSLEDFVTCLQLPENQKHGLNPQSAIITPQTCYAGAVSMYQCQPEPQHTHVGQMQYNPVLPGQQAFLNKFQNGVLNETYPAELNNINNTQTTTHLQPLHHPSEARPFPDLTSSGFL
# Peroxisome proliferator-activated receptor gamma (Homo sapiens), sequence (P37231 whole entry, looked up): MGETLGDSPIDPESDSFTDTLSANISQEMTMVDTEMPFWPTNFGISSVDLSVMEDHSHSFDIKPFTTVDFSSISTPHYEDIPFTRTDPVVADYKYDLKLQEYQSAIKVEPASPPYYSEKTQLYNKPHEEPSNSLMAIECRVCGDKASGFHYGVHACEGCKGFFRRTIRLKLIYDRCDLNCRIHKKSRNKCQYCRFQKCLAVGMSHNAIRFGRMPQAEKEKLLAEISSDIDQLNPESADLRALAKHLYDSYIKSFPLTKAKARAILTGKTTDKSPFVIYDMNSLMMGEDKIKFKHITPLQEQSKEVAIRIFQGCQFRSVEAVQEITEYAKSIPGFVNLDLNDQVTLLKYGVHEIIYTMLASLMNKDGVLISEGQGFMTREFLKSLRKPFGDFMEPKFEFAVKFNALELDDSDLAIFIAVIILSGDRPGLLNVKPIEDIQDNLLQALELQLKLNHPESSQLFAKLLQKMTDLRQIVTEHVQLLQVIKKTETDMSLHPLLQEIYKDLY
# Estrogen receptor (Homo sapiens), sequence (P03372 whole entry, looked up): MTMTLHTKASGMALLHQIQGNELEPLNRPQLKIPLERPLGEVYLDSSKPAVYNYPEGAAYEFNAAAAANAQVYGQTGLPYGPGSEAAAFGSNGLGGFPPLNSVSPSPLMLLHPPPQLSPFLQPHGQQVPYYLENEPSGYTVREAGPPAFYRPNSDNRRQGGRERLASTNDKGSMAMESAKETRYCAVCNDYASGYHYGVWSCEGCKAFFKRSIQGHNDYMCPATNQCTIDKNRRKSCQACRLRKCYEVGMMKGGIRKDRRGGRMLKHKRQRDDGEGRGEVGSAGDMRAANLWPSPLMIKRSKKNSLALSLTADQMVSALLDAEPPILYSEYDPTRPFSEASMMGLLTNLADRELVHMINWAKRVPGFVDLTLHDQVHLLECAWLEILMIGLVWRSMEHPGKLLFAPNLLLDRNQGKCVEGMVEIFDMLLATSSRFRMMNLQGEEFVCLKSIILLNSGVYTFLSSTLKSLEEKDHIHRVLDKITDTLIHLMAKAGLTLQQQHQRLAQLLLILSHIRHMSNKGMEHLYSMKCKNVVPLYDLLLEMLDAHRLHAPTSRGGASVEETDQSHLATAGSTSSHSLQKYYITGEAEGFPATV
# Aromatase (Homo sapiens), sequence (P11511 whole entry, looked up): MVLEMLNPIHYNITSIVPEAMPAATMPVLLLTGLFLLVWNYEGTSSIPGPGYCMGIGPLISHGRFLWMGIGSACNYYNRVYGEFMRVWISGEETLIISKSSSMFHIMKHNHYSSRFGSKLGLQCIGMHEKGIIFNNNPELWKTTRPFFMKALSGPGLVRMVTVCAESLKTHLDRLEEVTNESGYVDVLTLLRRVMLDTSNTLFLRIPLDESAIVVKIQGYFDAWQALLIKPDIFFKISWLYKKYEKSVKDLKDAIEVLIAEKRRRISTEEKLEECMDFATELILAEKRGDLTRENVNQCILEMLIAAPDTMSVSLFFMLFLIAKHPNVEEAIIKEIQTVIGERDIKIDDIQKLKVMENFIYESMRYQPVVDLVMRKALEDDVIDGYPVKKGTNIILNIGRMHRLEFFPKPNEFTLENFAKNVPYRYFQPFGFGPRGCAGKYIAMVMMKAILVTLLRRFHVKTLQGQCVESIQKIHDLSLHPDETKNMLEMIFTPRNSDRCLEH
smiles,measurement,setting,value
CC(C)(O)c1ccccc1,Potency,[1],inactive
same,Potency,[2],inactive
same,Potency,[3],inactive
same,Potency,[4],inactive
same,outcome,[5],inactive
same,Potency,[6],inactive
same,Potency,[7],inactive
same,Potency,[8],inactive
same,outcome,[9],inactive
same,Potency,Aromatase (Homo sapiens),inactive
same,Potency,[10],inactive
same,Potency,[11],inactive
same,Potency,[12],inactive
same,outcome,[13],inactive
same,outcome,[14],inactive
same,Potency,[15],inactive
same,Potency,[16],inactive
same,outcome,[17],inactive
same,outcome,[18],inactive
same,outcome,[19],inactive
O=C(O)c1ccc[n+]([O-])c1,Potency,[1],inactive
same,Potency,[2],inactive
same,Potency,[3],inactive
same,Potency,[4],inactive
same,outcome,[5],inactive
same,Potency,[6],inactive
same,Potency,[7],inactive
same,Potency,[8],inactive
same,outcome,[9],inactive
same,Potency,Aromatase (Homo sapiens),inactive
same,Potency,[10],inactive
same,Potency,[11],inactive
same,Potency,[12],inactive
same,outcome,[13],inactive
same,Potency,[15],inactive
same,Potency,[16],inactive
same,outcome,[17],inactive
same,outcome,[18],inactive
same,outcome,[19],inactive
C1COCCO1,Potency,[1],inactive
same,Potency,[2],inactive
same,Potency,[3],inactive
same,Potency,[4],inactive
same,outcome,[5],inactive
same,Potency,[6],inactive
same,Potency,[7],inactive
same,Potency,[8],inactive
same,outcome,[9],inactive
same,Potency,Aromatase (Homo sapiens),inactive
same,Potency,[10],inactive
same,Potency,[11],inactive
same,Potency,[12],inactive
same,outcome,[13],inactive
same,outcome,[14],inactive
same,Potency,[15],inactive
same,outcome,[17],inactive
same,outcome,[18],inactive
same,outcome,[19],inactive
CC1(C)SC(C)(C)SC(C)(C)S1,Potency,[1],inactive
same,Potency,[2],inactive
same,Potency,[3],inactive
same,Potency,[4],inactive
same,outcome,[5],inactive
same,Potency,[6],inactive
same,Potency,[7],inactive
same,Potency,[8],inactive
same,outcome,[9],inactive
same,Potency,Aromatase (Homo sapiens),inactive
same,Potency,[10],inactive
same,Potency,[11],inactive
same,Potency,[12],inactive
same,outcome,[13],inactive
same,Potency,[15],inactive
same,Potency,[16],inactive
same,outcome,[17],inactive
same,outcome,[18],inactive
same,outcome,[19],inactive
CC(=O)OC(C)(C)C,Potency,[1],inactive
same,Potency,[2],inactive
same,Potency,[3],inactive
same,Potency,[4],inactive
same,outcome,[5],inactive
same,Potency,[6],inactive
same,Potency,[7],inactive
same,Potency,[8],inactive
same,outcome,[9],inactive
same,Potency,Aromatase (Homo sapiens),inactive
same,Potency,[10],inactive
same,Potency,[11],inactive
same,Potency,[12],inactive
same,outcome,[13],inactive
same,outcome,[14],inactive
same,Potency,[15],inactive
same,Potency,[16],inactive
same,outcome,[17],inactive
same,outcome,[18],inactive
same,outcome,[19],inactive
NCC[C@H](O)C(=O)N[C@@H]1C[C@H](N)[C@@H](O[C@H]2O[C@H](CN)[C@@H](O)[C@H](O)[C@H]2O)[C@H](O)[C@H]1O[C@H]1O[C@H](CO)[C@@H](O)[C@H](N)[C@H]1O,Potency,[1],inactive
same,Potency,[2],inactive
same,Potency,[3],inactive
same,Potency,[4],inactive
same,outcome,[5],inactive
same,Potency,[6],inactive
same,Potency,[7],23.7 µM (active)
same,Potency,[8],inactive
same,outcome,[9],inactive
same,Potency,Aromatase (Homo sapiens),inactive
same,Potency,[10],inactive
same,Potency,[11],inactive
same,Potency,[12],inactive
same,outcome,[13],inactive
same,"activity change, negative = cytotoxicity",[15],0.328% [at 0.55 µM]
same,activation,[16],2.58% [at 0.756 µM]
same,"viability change, negative = cytotoxic",[17],-0.425% [at 0.756 µM]
same,"activity change, negative = cytotoxicity",[18],-14.9% [at 0.55 µM]
same,activation,[19],0.848% [at 0.55 µM]
Nc1cc(C(Cl)=C(Cl)Cl)c(S(N)(=O)=O)cc1S(N)(=O)=O,Potency,[1],inactive
same,Potency,[2],inactive
same,Potency,[3],inactive
same,Potency,[4],inactive
same,outcome,[5],inactive
same,Potency,[6],inactive
same,Potency,[7],inactive
same,Potency,[8],inactive
same,outcome,[9],inactive
same,Potency,Aromatase (Homo sapiens),inactive
same,Potency,[10],inactive
same,Potency,[11],inactive
same,Potency,[12],inactive
same,outcome,[13],inactive
same,Potency,[15],inactive
same,Potency,[16],inactive
same,outcome,[17],inactive
same,outcome,[18],inactive
same,outcome,[19],inactive
O=C(O)c1cccc(C(=O)O)n1,Potency,[1],inactive
same,Potency,[2],inactive
same,Potency,[3],inactive
same,Potency,[4],inactive
same,outcome,[5],inactive
same,Potency,[6],inactive
same,Potency,[7],inactive
same,Potency,[8],inactive
same,outcome,[9],inactive
same,Potency,Aromatase (Homo sapiens),inactive
same,Potency,[10],inactive
same,Potency,[11],inactive
same,Potency,[12],inactive
same,outcome,[13],inactive
same,outcome,[14],inactive
same,Potency,[15],inactive
same,outcome,[17],inactive
same,outcome,[18],inactive
same,outcome,[19],inactive
CCC(C(=O)NC(N)=O)c1ccccc1 (stereo unspecified),Potency,[1],inactive
same,Potency,[2],inactive
same,Potency,[3],inactive
same,Potency,[4],inactive
same,outcome,[5],inactive
same,Potency,[6],inactive
same,Potency,[7],inactive
same,Potency,[8],inactive
same,outcome,[9],inactive
same,Potency,Aromatase (Homo sapiens),inactive
same,Potency,[10],inactive
same,Potency,[11],inactive
same,Potency,[12],inactive
same,outcome,[13],inactive
same,outcome,[14],inactive
same,Potency,[15],inactive
same,outcome,[18],inactive
same,outcome,[19],inactive
NCCNC(=O)c1ccc(Cl)cn1,Potency,[1],inactive
same,Potency,[2],inactive
same,Potency,[3],inactive
same,Potency,[4],inactive
same,outcome,[5],inactive
same,Potency,[6],inactive
same,Potency,[7],inactive
same,Potency,[8],inactive
same,outcome,[9],inactive
same,Potency,Aromatase (Homo sapiens),inactive
same,Potency,[10],inactive
same,Potency,[11],inactive
same,Potency,[12],inactive
same,outcome,[13],inactive
same,outcome,[14],inactive
same,Potency,[15],inactive
same,Potency,[16],inactive
same,outcome,[17],inactive
same,outcome,[18],inactive
same,outcome,[19],inactive
CCN(CC)C(=O)c1ccc(O)c(OC)c1,Potency,[1],inactive
same,Potency,[2],inactive
same,Potency,[3],inactive
same,Potency,[4],inactive
same,outcome,[5],inactive
same,Potency,[6],inactive
same,Potency,[7],inactive
same,Potency,[8],inactive
same,outcome,[9],inactive
same,Potency,Aromatase (Homo sapiens),inactive
same,Potency,[10],inactive
same,Potency,[11],inactive
same,Potency,[12],inactive
same,outcome,[13],inactive
same,outcome,[14],inactive
same,Potency,[15],inactive
same,Potency,[16],inactive
same,outcome,[17],inactive
same,outcome,[18],inactive
same,outcome,[19],inactive
COCCOC(=O)CC#N,Potency,[1],inactive
same,Potency,[2],inactive
same,Potency,[3],inactive
same,Potency,[4],inactive
same,outcome,[5],inactive
same,Potency,[6],inactive
same,Potency,[7],inactive
same,Potency,[8],inactive
same,outcome,[9],inactive
same,Potency,Aromatase (Homo sapiens),inactive
same,Potency,[10],inactive
same,Potency,[11],inactive
same,Potency,[12],inactive
same,outcome,[13],inactive
same,Potency,[15],inactive
same,Potency,[16],inactive
same,outcome,[17],inactive
same,outcome,[18],inactive
same,outcome,[19],inactive
CC(C)(C)OC(=O)N1C[C@@H](F)C[C@H]1C(=O)O,Potency,[1],inactive
same,Potency,[2],inactive
same,Potency,[3],inactive
same,Potency,[4],inactive
same,outcome,[5],inactive
same,Potency,[6],inactive
same,Potency,[7],inactive
same,Potency,[8],inactive
same,outcome,[9],inactive
same,Potency,Aromatase (Homo sapiens),inactive
same,Potency,[10],inactive
same,Potency,[11],inactive
same,Potency,[12],inactive
same,outcome,[13],inactive
same,outcome,[14],inactive
same,Potency,[15],inactive
same,Potency,[16],inactive
same,outcome,[17],inactive
same,outcome,[18],inactive
same,outcome,[19],inactive
NC(=O)c1ncn([C@@H]2O[C@H](CO)[C@@H](O)[C@H]2O)c1N,Potency,[1],inactive
same,Potency,[2],inactive
same,Potency,[3],inactive
same,Potency,[4],inactive
same,outcome,[5],inactive
same,Potency,[6],inactive
same,Potency,[7],inactive
same,Potency,[8],inactive
same,outcome,[9],inactive
same,Potency,Aromatase (Homo sapiens),inactive
same,Potency,[10],inactive
same,Potency,[11],inactive
same,Potency,[12],inactive
same,outcome,[13],inactive
same,outcome,[14],inactive
same,Potency,[15],inactive
same,Potency,[16],inactive
same,outcome,[17],inactive
same,outcome,[18],inactive
same,outcome,[19],inactive
